± gives the standard deviation.
Key:
Details in all cases: modulator concentration 10 µM
[1] = system: RAW-Dual (murine macrophage reporter line); experiment: NF-kB reporter (SEAP) activity fold change vs agonist alone; higher = enhanced NF-kB activity
How it was run: (§1)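 In 384-well plates holding 50 000 RAW-Dual murine macrophage reporter cells per well, compound at 10 μM final was pre-incubated for 1 hour at 37 °C, after which a PRR agonist was added overnight. Supernatant SEAP read with QUANTI-Blue at 620 nm absorbance reported NF-κB, and Lucia luciferase read with QUANTI-Luc luminescence reported IRF. Fold change values come from dividing each reporter signal by the mean of agonist-only control wells on the same plate, averaged over replicate plates with propagated errors.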

[2] = system: RAW-Dual (murine macrophage reporter line); experiment: IRF reporter (Lucia luciferase) activity fold change vs agonist alone; higher = enhanced IRF activity
How it was run: as §1

[3] = system: RAW-Dual (murine macrophage reporter line); experiment: viability score (confluency relative to resting cells, overnight) (fraction); higher = more viable, active = viable (0.7 or more)
How it was run: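 In 384-well plates, RAW-Dual macrophages received compound at a final 10 μM overnight. Two confluency masks were then made with IncuCyte software from IncuCyte images of all imaged wells. The viability score is defined as confluency relative to resting cells. Passing the cutoff required both masks to lie above 70% of resting cells.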

[4] = agonist: CpG ODN 1826 0.5 ug/mL

| Compound | NF-kB reporter [1, 4] | NF-kB reporter ([1]; agonist: LPS 0.1 ug/mL) | NF-kB reporter ([1]; agonist: MPLA […]) | IRF reporter ([2]; agonist: 3'3'-cGAMP 10 ug/mL) | IRF reporter ([2]; agonist: LPS 0.1 ug/mL) | IRF reporter ([2]; agonist: MPLA […]) | viability score [3] |
| --- | --- | --- | --- | --- | --- | --- | --- |
| CNC(=O)[C@H](Cc1ccccc1)NC(=O)[C@H](CC(C)C)[C@H](CSc1cccs1)C(=O)NO | 1.23 ± 0.093 | 1.22 ± 0.13 | 1.01 ± 0.048 | 0.96 ± 0.15 | 1.05 ± 0.15 | 0.947 ± 0.28 | 0.999 (active) |
| C[C@@H](O)[C@H]1C(=O)N2C(C(=O)O)=C(SCCNC=N)C[C@H]12.O | 0.988 ± 0.074 | 1.01 ± 0.049 | 0.981 ± 0.034 | 0.897 ± 0.086 | 1.04 ± 0.089 | 1.25 ± 0.14 | 0.999 (active) |
| COc1cc2c(cc1OC)C(=O)NC1(CCCC1)C2 | 1.24 ± 0.095 | 0.958 ± 0.073 | 0.959 ± 0.092 | 0.819 ± 0.05 | 0.872 ± 0.11 | 0.911 ± 0.17 | 1.02 (active) |
| COc1ccc(-c2nc3cc(C4=NNC(=O)CC4C)ccc3[nH]2)cc1 (configuration not stated) | 2.4 ± 0.37 | 1.37 ± 0.23 | 1.14 ± 0.073 | 0.164 ± 0.057 | 1.07 ± 0.25 | 1.33 ± 0.12 | 0.775 (active) |
| CCOC(=O)N1CCN(C(=O)CSc2nnc(-c3cccc(Cl)c3)o2)CC1 | 0.846 ± 0.18 | 0.96 ± 0.065 | 0.974 ± 0.057 | 0.769 ± 0.03 | 1.29 ± 0.1 | 1.04 ± 0.11 | 0.95 (active) |
| COc1cc2ncnc(Nc3ccc(F)c(Cl)c3)c2cc1OCCCN1CCOCC1.Cl | 0.0798 ± 0.019 | 0.978 ± 0.06 | 1.08 ± 0.1 | 0.193 ± 0.015 | 0.835 ± 0.1 | 1.16 ± 0.11 | 0.592 (inactive) |
| O=C(NCC(F)(F)F)c1ccc(OCC2CCOCC2)nc1 | 0.911 ± 0.044 | 0.87 ± 0.093 | 1.09 ± 0.064 | 0.937 ± 0.044 | 1.3 ± 0.24 | 1.51 ± 0.46 | 0.993 (active) |
| CNCCCN1c2ccccc2CCc2ccccc21.Cl | 0.462 ± 0.11 | 1.14 ± 0.11 | 1.54 ± 0.1 | 0.45 ± 0.017 | 1.46 ± 0.2 | 1.88 ± 0.19 | 0.951 (active) |
| COc1ccc(CNC(=O)NCC#CCOc2cccc(C(F)(F)F)c2)cc1OC | 1.07 ± 0.11 | 1.07 ± 0.098 | 0.95 ± 0.063 | 1.01 ± 0.05 | 1.09 ± 0.13 | 1.13 ± 0.29 | 1.01 (active) |
| CCCCCCCC(O)CC(CC1CCCCC1)C(=O)NN (configuration not stated) | 0.721 ± 0.056 | 0.912 ± 0.074 | 0.977 ± 0.093 | 0.88 ± 0.062 | 1.19 ± 0.22 | 1.28 ± 0.28 | 1.02 (active) |
| Fc1ccc(Nc2nc(NN=Cc3ccccc3Cl)nc(N3CCCCC3)n2)cc1 | 1.02 ± 0.17 | 1.26 ± 0.13 | 1.4 ± 0.31 | 0.992 ± 0.071 | 1.1 ± 0.19 | 1.48 ± 0.24 | 0.961 (active) |
| Cc1ncsc1C(=O)NC1CCC(F)(F)CC1 | 1.06 ± 0.068 | 1.1 ± 0.088 | 0.991 ± 0.033 | 0.68 ± 0.034 | 1.01 ± 0.057 | 1 ± 0.1 | 0.999 (active) |
| O=C(O)CCC(=O)O.O=C(O[C@H]1CN2CCC1CC2)N1CCc2ccccc2[C@@H]1c1ccccc1 | 0.544 ± 0.087 | 0.886 ± 0.046 | 1.07 ± 0.029 | 0.921 ± 0.1 | 1.05 ± 0.097 | 0.977 ± 0.11 | 0.992 (active) |
| Cc1cc(C)c(NC(=O)C2C3CCC4C(CCC32)C4(Cl)Cl)c(C)c1 (configuration not stated) | 1.01 ± 0.11 | 1.03 ± 0.079 | 1.02 ± 0.062 | 1.03 ± 0.027 | 1.61 ± 0.14 | 1.1 ± 0.11 | 1.01 (active) |
| CC(CS)C(=O)N1CCCC1C(=O)O (configuration not stated) | 0.96 ± 0.096 | 0.932 ± 0.068 | 0.977 ± 0.18 | 0.973 ± 0.03 | 1.22 ± 0.12 | 1.33 ± 0.18 | 1.02 (active) |
| Cc1ccc(Nc2nc(Cl)nc(Nc3ccc(C(C)C)cc3)n2)cc1 | 0.851 ± 0.067 | 1.06 ± 0.078 | 1.19 ± 0.13 | 0.828 ± 0.045 | 1.1 ± 0.19 | 1.33 ± 0.32 | 1.03 (active) |
| COc1ccc(C2=CC(c3cc(OC)c(OC)c(OC)c3)n3ncnc3N2)cc1 (configuration not stated) | 1.26 ± 0.087 | 1.08 ± 0.066 | 1.22 ± 0.087 | 1.15 ± 0.047 | 1.07 ± 0.07 | 1.27 ± 0.15 | 0.985 (active) |
| CC(Oc1ccc(Cl)cc1)C(=O)NCc1cccnc1 (configuration not stated) | 1.2 ± 0.11 | 0.981 ± 0.12 | 0.989 ± 0.096 | 1.05 ± 0.026 | 1.31 ± 0.17 | 1.17 ± 0.12 | 1.01 (active) |
| N#Cc1c(N=Cc2ccc(Br)cc2)sc2c1CCCC2 | 0.782 ± 0.075 | 1 ± 0.067 | 0.964 ± 0.033 | 0.896 ± 0.14 | 0.96 ± 0.041 | 1 ± 0.077 | 1 (active) |
| CCC1(O)C(=O)OCc2c1cc1n(c2=O)Cc2cc3cc(O)ccc3nc2-1 (configuration not stated) | 2.02 ± 0.62 | 1.28 ± 0.11 | 2.19 ± 0.4 | 2.67 ± 0.16 | 2.12 ± 0.24 | 1.89 ± 0.32 | 0.851 (active) |
| CCC1OC(=O)C(C)C(OC2CC(C)(OC)C(O)C(C)O2)C(C)C(OC2OC(C)CC(N(C)C)C2O)C(C)(O)CC(C)CN(C)C(C)C(O)C1(C)O (configuration not stated) | 0.593 ± 0.046 | 1.1 ± 0.07 | 1.19 ± 0.029 | 0.727 ± 0.058 | 0.948 ± 0.11 | 0.952 ± 0.088 | 0.998 (active) |
| CN1CCOC(c2ccccc2)c2ccccc2C1.Cl (configuration not stated) | 1.11 ± 0.27 | 1.04 ± 0.052 | 1.05 ± 0.078 | 0.84 ± 0.031 | 1.36 ± 0.16 | 0.95 ± 0.23 | 1.01 (active) |
| O=c1cc(-c2ccc(O)cc2)oc2cc(OC3OC(CO)C(O)C(O)C3O)cc(O)c12 (configuration not stated) | 1.14 ± 0.11 | 1.06 ± 0.072 | 1.05 ± 0.022 | 0.911 ± 0.094 | 0.966 ± 0.05 | 1.01 ± 0.086 | 0.998 (active) |
| CC(=O)OCC(=O)NCCCOc1cccc(CN2CCCCC2)c1.Cl | 1.14 ± 0.19 | 1.21 ± 0.23 | 0.924 ± 0.056 | 0.951 ± 0.039 | 1.42 ± 0.13 | 1.11 ± 0.1 | 0.99 (active) |
| CC(C)NC(=N)NC(=N)Nc1ccc(Cl)cc1 [Prestw-999] | 0.806 ± 0.053 | 1.33 ± 0.1 | 1.27 ± 0.087 | 0.994 ± 0.059 | 1.18 ± 0.12 | 0.954 ± 0.3 | 0.994 (active) |
| O=C1CCC(N2C(=O)c3ccccc3C2=O)C(=O)N1 (configuration not stated) | 1.13 ± 0.088 | 1.03 ± 0.16 | 1.04 ± 0.12 | 1.11 ± 0.25 | 0.897 ± 0.054 | 0.863 ± 0.067 | 0.999 (active) |

— the supplement of paper PMC10646978
